The panel holds about 83,000 compounds, 20% with a hit somewhere; the sample as a whole holds those more often.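 Single-dose data. Exposure time 48 hours. Values below 10 considered active.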 Unmarked numbers belong to inactive results. Activity calls are given as the source filed them.

The first experiment relates to T-47D breast. The experiment in a line: NCI-60 one-dose screen, 48 h (100 = growth as untreated, 0 = no growth, -100 = all killed). Conditions: 10 µM.
Take `Cc1ccc(S(=O)(=O)N2CCc3ccc(O)c4c3C2Cc2cc(Cl)ccc2-4)cc1` (stereo not given): the growth is 65.4%.
With `CCC12CCC3c4ccc(O)cc4CCC3C1CC(O)C2O` (stereo not given), the growth is 93.9%.
Still for that read-out and setting: for `Nc1cc2[nH]c(=O)c3ccccc3c2cc1Br` the value was 20.6%; for `O=C1N/C(=C\c2ccccc2)c2ncccc21`, 79.5%; for `O=C1/C(=C/c2ccccc2F)CNC/C1=C\c1ccccc1F`, 9.26% (active).
For `Cc1ccc(S(=O)(=O)N2CCc3ccc(O)c4c3C2Cc2ccc3c(c2-4)OCO3)cc1` (stereo not given), the growth is 46%.
Consider `O=C(CC(O)c1ccccc1)Nc1ccccn1` (stereo not given), for which the growth was 94.1%.
For the compound `O=C1c2ccccc2-c2cn(Cc3ccccc3)c3cccc(c23)C1c1cccnc1` (stereo not given), the growth is 43%.
As for `COc1cccc(OC)c1OC(=O)c1ccccc1`, the growth is 104%.
As for `Cc1ccc(S(=O)(=O)N2CCc3ccc(O)c4c3C2CCc2ccccc2-4)cc1` (stereo not given), the growth was 94%.
Take `COc1cc(CNCCCN2C(=O)c3ccc4c5c(ccc(c35)C2=O)C(=O)N(CCCNCc2cc(OC)c(OC)c(OC)c2)C4=O)cc(OC)c1OC`: the growth was -56.9% (active).
As for `COc1cc(/C=C/C(=O)C(=Cc2ccc(F)c(F)c2)C(=O)/C=C/c2ccc(O)c(OC)c2)ccc1O`, the growth was 44.1%.
Same read-out and setting: for `NC1=NC(c2ccccc2OS(=O)(=O)c2ccc(Br)cc2)n2c(nc3ccccc32)N1` (stereo not given) the value was 81.2%; for `CC(=O)OC[C@H](O)[C@@]1(O)CC[C@H]2[C@@H]3CCC4=CC(=O)CC[C@]4(C)[C@H]3[C@@H](O)C[C@@]21C`, 113%; for `C=C1CC[C@@H]2[C@@](C)(CCC[C@]2(C)C(=O)O)[C@@H]1CC[C@H](CO)CCO`, 90.5%.
Consider `COc1cc(/C=C/C(=O)CC(=O)/C=C/c2cc(Br)c(OC)c(OC)c2)cc(Br)c1OC`, for which the growth is 83.7%.
Regarding `NC(=S)N/N=C1\c2ccccc2-c2c(F)c(F)c(F)c(F)c21`, the growth is 8.63% (active).
For the compound `COc1c(O)c2c3c(c1OC)-c1ccccc1CC3N(S(=O)(=O)c1ccc(C)cc1)CC2` (stereo not given), the growth was 62%.
On the same count and under the same terms, for `CN1CCN(C)c2cncc(Br)c2C1=O` the value was 101%.

In another experiment the test system is BT-549 breast. Described as above. The settings on record: 10 µM unless noted.
Regarding `Nc1nc(-c2ccnc(Cl)c2)nn1-c1nc2ccccc2s1`, the growth is 106%.
Same read-out and setting: for `Cc1nc2cc(Nc3nc(NCCO)nc(Nc4ccc(F)cc4)n3)ccc2n1Cc1ccccc1` the value was 101%.
In the case of `O=c1c2c(=NCCN3CCCC3)cc3c(=O)n(CCCN4CCOCC4)c(=O)c4ccc(c(O)n1CCCN1CCOCC1)c2c4-3`, the growth is -34.9% (active).
For `COc1ccc(NC(=O)c2ccc3c(c2)nc(-c2ccc(Cl)cc2)n3-c2cc(C(C)(C)C)[nH]n2)cc1`, the growth is 81.3%.
`Cn1c2ccc(Cl)cc2c2nn(C(=O)c3ccccc3)c(=O)nc21`: the growth was 122%.
Consider `NC(=O)c1cc(I)ccc1NC(=O)COc1ccc(Cl)cc1Cl`, for which the growth was 77.6%.
In the case of `CCCN1CCN(c2ccc3nc(-c4ccc5nc(-c6ccc(C(F)(F)F)cc6)[nH]c5c4)[nH]c3c2)CC1`, the growth was 73.5%.
In the case of `C[C@]1(CO)C[C@@H](O)C[C@]2(C)[C@@H]1CC[C@@]13C[C@@H]4[C@@H](C[C@H]12)[C@]4(C)C3`, the growth was 98.8%.
The same measure, in the same setting: then `NC(=O)c1cc(I)ccc1NC(=O)COc1ccccc1`, with 69.3%; and `Cc1ccc(N(CSc2ccc(Cl)cc2)CSc2ccc(Cl)cc2)cc1`, with 19.1%; and `COc1cc(-c2nc(SC(C)C)nc(Nc3cccc(C)c3)c2C#N)cc(OC)c1OC`, with 107%.
The same measure, in the same setting: then `COC(=O)c1ccc(C(=O)Nc2ccccc2N)cc1`, with 60%; and `COc1c(Cl)ccc2c(-c3nc4cc(Cl)c(F)cc4s3)cc(=O)oc12`, with 107%; and `COc1ccc(-c2nc3sc(C)nn3c2-c2nc3cc(C)c(C)cc3[nH]2)cc1`, with 96.5%.
The same measure, in the same setting: then `O=C1/C(=C/c2ccc(Cl)cc2)N=C(c2ccccc2)N1CCc1cccs1`, with 59.8%; and `CC(C)(C)CC(C)(C)N(CSc1ccc(Cl)cc1)CSc1ccc(Cl)cc1`, with -52.4% (active).
With `Cc1ccccc1-n1nnc(C(=O)Nc2ccc(-c3ccccc3)cn2)c1C`, the growth was 50.7% [50 µM].
`O=C(c1cnn2c1NC(c1ccc(F)cc1)C2)N1CCCCC1` (stereo not given): the growth was 110%.
Consider `CCCCNNC(=O)c1ccc(Br)cc1`, for which the growth is 78.7%.
As for `CCC(C)Oc1cc(/C=N/NC(=O)c2cnn3c2NC(c2ccccc2)C3)ccc1OC` (stereo not given), the growth is 40.7%.
As for `COc1cc(OCc2cccc(-c3ccc(C(O)c4nccs4)cc3)c2C)cc(OC)c1C=O` (stereo not given), the growth is 39.6%.

Another experiment concerns MDA-MB-435 melanoma. The description is as above. The settings on record: 10 µM unless noted.
`Nc1nc(-c2ccnc(Cl)c2)nn1-c1nc2ccccc2s1`: the growth was 107%.
On the same count and under the same terms, then `Cc1ccc(S(=O)(=O)N2CCc3ccc(O)c4c3C2Cc2cc(Cl)ccc2-4)cc1` (stereo not given), with 8.9% (active); and `Cc1nc2cc(Nc3nc(NCCO)nc(Nc4ccc(F)cc4)n3)ccc2n1Cc1ccccc1`, with 91.6%.
For the compound `CCC12CCC3c4ccc(O)cc4CCC3C1CC(O)C2O` (stereo not given), the growth is -2.42% (active).
As for `O=c1c2c(=NCCN3CCCC3)cc3c(=O)n(CCCN4CCOCC4)c(=O)c4ccc(c(O)n1CCCN1CCOCC1)c2c4-3`, the growth is -87.9% (active).
As for `Nc1cc2[nH]c(=O)c3ccccc3c2cc1Br`, the growth is 95.3%.
For the compound `O=C1N/C(=C\c2ccccc2)c2ncccc21`, the growth was 109%.
As to `O=C1/C(=C/c2ccccc2F)CNC/C1=C\c1ccccc1F`, the growth is -56.7% (active).
On to `COc1ccc(NC(=O)c2ccc3c(c2)nc(-c2ccc(Cl)cc2)n3-c2cc(C(C)(C)C)[nH]n2)cc1`, for which the growth is 88.9%.
Regarding `Cc1ccc(S(=O)(=O)N2CCc3ccc(O)c4c3C2Cc2ccc3c(c2-4)OCO3)cc1` (stereo not given), the growth is -4.03% (active).
`Cn1c2ccc(Cl)cc2c2nn(C(=O)c3ccccc3)c(=O)nc21`: the growth was 111%.
As to `NC(=O)c1cc(I)ccc1NC(=O)COc1ccc(Cl)cc1Cl`, the growth is 14.9%.
Regarding `CCCN1CCN(c2ccc3nc(-c4ccc5nc(-c6ccc(C(F)(F)F)cc6)[nH]c5c4)[nH]c3c2)CC1`, the growth is -89% (active).
For `O=C(CC(O)c1ccccc1)Nc1ccccn1` (stereo not given), the growth is 97.9%.
Consider `O=C1c2ccccc2-c2cn(Cc3ccccc3)c3cccc(c23)C1c1cccnc1` (stereo not given), for which the growth is 6.45% (active).
On the same count and under the same terms, then `C[C@]1(CO)C[C@@H](O)C[C@]2(C)[C@@H]1CC[C@@]13C[C@@H]4[C@@H](C[C@H]12)[C@]4(C)C3`, with 99.5%.
The same measure, in the same setting: for `NC(=O)c1cc(I)ccc1NC(=O)COc1ccccc1` the value was -56% (active); for `Cc1ccc(N(CSc2ccc(Cl)cc2)CSc2ccc(Cl)cc2)cc1`, 40.8%; for `COc1cccc(OC)c1OC(=O)c1ccccc1`, 97.5%.
In the case of `COc1cc(-c2nc(SC(C)C)nc(Nc3cccc(C)c3)c2C#N)cc(OC)c1OC`, the growth is 107%.
In the case of `Cc1ccc(S(=O)(=O)N2CCc3ccc(O)c4c3C2CCc2ccccc2-4)cc1` (stereo not given), the growth was 97.7%.
As for `COc1cc(CNCCCN2C(=O)c3ccc4c5c(ccc(c35)C2=O)C(=O)N(CCCNCc2cc(OC)c(OC)c(OC)c2)C4=O)cc(OC)c1OC`, the growth was -71.5% (active).
As to `COC(=O)c1ccc(C(=O)Nc2ccccc2N)cc1`, the growth was 77.7%.
As to `COc1c(Cl)ccc2c(-c3nc4cc(Cl)c(F)cc4s3)cc(=O)oc12`, the growth was 102%.
For `COc1ccc(-c2nc3sc(C)nn3c2-c2nc3cc(C)c(C)cc3[nH]2)cc1`, the growth is 95.6%.
In the case of `COc1cc(/C=C/C(=O)C(=Cc2ccc(F)c(F)c2)C(=O)/C=C/c2ccc(O)c(OC)c2)ccc1O`, the growth was 0.136% (active).
On the same count and under the same terms, for `O=C1/C(=C/c2ccc(Cl)cc2)N=C(c2ccccc2)N1CCc1cccs1` the value was 53.2%; for `CC(C)(C)CC(C)(C)N(CSc1ccc(Cl)cc1)CSc1ccc(Cl)cc1`, 46.3%.
Still for that read-out and setting: for `NC1=NC(c2ccccc2OS(=O)(=O)c2ccc(Br)cc2)n2c(nc3ccccc32)N1` (stereo not given) the value was 73.1%; for `CC(=O)OC[C@H](O)[C@@]1(O)CC[C@H]2[C@@H]3CCC4=CC(=O)CC[C@]4(C)[C@H]3[C@@H](O)C[C@@]21C`, 119%; for `Cc1ccccc1-n1nnc(C(=O)Nc2ccc(-c3ccccc3)cn2)c1C`, 23.8% [50 µM].
For the compound `C=C1CC[C@@H]2[C@@](C)(CCC[C@]2(C)C(=O)O)[C@@H]1CC[C@H](CO)CCO`, the growth is 109%.
Consider `O=C(c1cnn2c1NC(c1ccc(F)cc1)C2)N1CCCCC1` (stereo not given), for which the growth was 94.8%.
`COc1cc(/C=C/C(=O)CC(=O)/C=C/c2cc(Br)c(OC)c(OC)c2)cc(Br)c1OC`: the growth is 101%.
With `CCCCNNC(=O)c1ccc(Br)cc1`, the growth was 36.5%.
On to `NC(=S)N/N=C1\c2ccccc2-c2c(F)c(F)c(F)c(F)c21`, for which the growth is 99.6%.
Consider `COc1c(O)c2c3c(c1OC)-c1ccccc1CC3N(S(=O)(=O)c1ccc(C)cc1)CC2` (stereo not given), for which the growth is -0.0173% (active).
Consider `CN1CCN(C)c2cncc(Br)c2C1=O`, for which the growth was -81.7% (active).
On to `CCC(C)Oc1cc(/C=N/NC(=O)c2cnn3c2NC(c2ccccc2)C3)ccc1OC` (stereo not given), for which the growth is 0.38% (active).
For the compound `COc1cc(OCc2cccc(-c3ccc(C(O)c4nccs4)cc3)c2C)cc(OC)c1C=O` (stereo not given), the growth is 30.8%.

The values are drawn from PubChem BioAssay (NCI).
